Pf apPOL inh – Pf-apPOL DNA polymerase inhibition; Recombinant Pf-apPOL, molecular beacon fluorescence, 1.5 h; inhibition, % at 10 µM; 0.25% of 210,000 active; AID 1794808
mHTT CaM bind – disrupts binding of mutant huntingtin to calmodulin. 3.6% of 190,000 active. P42858. inhibition, % at 15 µM. AlphaScreen His-mHTT/GST-CaM binding, luminescence;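 also: 0% = both proteins with DMSO and 100% = one protein alone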
Starred values were filed as active, the others as inactive; . = not tested or not shown. Shown is part of a subset that was picked to be rich in hits. Rule as the data show it: active = inhibition above about 50%; inactive = the rest.

SMILES	Pf apPOL inh	mHTT CaM bind
CCCCOc1ccc(C(=O)N2CCN(Cc3c(C)noc3C)CC2)cc1	-14	12
COc1cccc(C(=O)NC(c2ccc([N+](=O)[O-])cc2)c2cc(Cl)c3cccnc3c2O)c1 (configuration not stated)	-9	20
COc1ccccc1C1CC(c2ccc(C)c(C)c2)=NN1C(=O)CN(C)C(C)=O (configuration not stated)	-5	66*
COc1ccc(N=Cc2ccc(Cl)cc2)cc1Cl	-3	19
O=C(NCCN1CCOCC1)c1cc2n(n1)CCCN(Cc1ccccc1)C2=O	4	2
CC1=NN(c2ccc(S(N)(=O)=O)cc2)C(=O)/C1=C/c1ccc(O)cc1	1	27
O=c1[nH]c(=O)n(-c2ccccc2F)c(O)c1C=C1C=Nc2ccc(Br)cc21	5	100*
COc1ccc(C2Sc3ccccc3NC3=C2C(=O)c2ccccc23)cc1OC (configuration not stated)	3	69*
Cc1nn(C)c(C)c1CNC(=O)C1CN(C(=O)c2cccs2)CC12CCCCC2 (configuration not stated)	1	7
CCC(=O)Nc1nc2ccccc2n1CC	-15	-2
Cc1cccc(CNC(=O)c2nn(C)c3c2CN(C(=O)CC(C)C)CC3)c1	-4	49
COc1ccc(NC(=O)N2CCc3c(nc4cc(-c5ccccc5)[nH]n4c3=O)C2)c(OC)c1	0	52*
O=C(c1ccccc1F)N1CCC2(CC1)NC(=O)N(Cc1ccccc1)C2=O	-2	-1
CCc1ccccc1NC(=O)Cn1cnc2c(-c3ccccc3)csc2c1=O	-7	-2
COc1ccccc1C1C2=C(CC(C)(C)CC2=O)Nc2nc(-c3cccc(Cl)c3)nn21 (configuration not stated)	-3	70*
COc1ccccc1-n1nnc(C(=O)Nc2ccccc2F)c1N	-5	-1
O[C@H]1C[C@H](c2ccccc2)N(CC2CCCCC2)C[C@@H]1n1cc(-c2ccc(F)cc2)nn1	1	55*
COc1cccc(CNC(=O)c2cc3cn(C4CC4)cc3s2)c1	16	57*
Cc1cccc(Cc2c(C)nc(C)nc2N2CCN(C(=O)C3CCOC3)CC2)c1 (configuration not stated)	4	12
CC(C)CC(C(=O)Nc1cccc(Cl)c1)N1C(=O)c2ccccc2C1=O (configuration not stated)	1	63*
O=C(NCCOc1cccc2cccnc12)c1ccc(Cl)cc1Cl	-2	1
CCc1cc2c(=O)c(-c3nc4ccccc4n3C)c(C(C)(C)C)oc2cc1O	3	-6
CC1=C(C(=O)Nc2cccc(C(F)(F)F)c2)C(c2ccc(N(C)C)cc2)C2=C(CCCC2=O)N1 (configuration not stated)	-3	57*
O=[N+]([O-])c1ccccc1C1Nc2ccc(Br)cc2C2C=CCC21 (configuration not stated)	-25	57*
Cc1ccccc1-n1nc(C(=O)NC2CC2)nc1C	0	-5
SMILES	Pf apPOL inh	mHTT CaM bind
Cc1cccc(-c2nccc(C3CCCN(C(=O)C(C)(C)C)C3)n2)c1 (configuration not stated)	-2	5
CCN(CC)c1ccc(/C=C2/N=C(c3ccc(F)cc3)OC2=O)cc1	-4	1
Cc1cc(NS(=O)(=O)c2ccc(NC(=O)C3CC3)cc2)nc(C)n1	-5	-3
CSc1nnc2c(n1)OC(c1ccc(Cl)cc1)N(C(C)=O)c1ccccc1-2 (configuration not stated)	7	54*
COc1ccc(OC)c(Nc2nc(CC(=O)NCCc3c[nH]c4ccccc34)cs2)c1	-4	53*
O=C(O)CNC(=O)c1ccccc1	-8	-8
COc1cccc(NC(=O)N2C(=O)C(=O)c3cc(Br)ccc32)c1	28	73*
COc1cc(C(O)C[N+](=O)[O-])ccc1OCc1ccccc1 (configuration not stated)	-3	9
O=C(Nc1cccc(F)c1)c1cc(S(=O)(=O)NCc2ccccc2Cl)ccc1F	-6	1
O=C(Nc1ccc(F)c(F)c1F)c1ccc(=O)n(Cc2cccc([N+](=O)[O-])c2)c1	0	6
Cc1cc(C)cc(N2C=C(C#N)S(=O)(=O)c3cc(F)ccc32)c1	1	-7
COc1ccc(S(=O)(=O)N=C2C=C(Nc3ccccc3)C(=O)c3ccccc32)cc1	11	88*
CCc1nnc(SCC(=O)Nc2cccc(C(F)(F)F)c2)nc1CC	-1	-5
Cc1oc(C2CCN(C(=O)NCCc3ccccc3)CC2)nc1C(=O)N(C)C	0	-7
O=C(NCCN1CCOC(c2ccccc2)C1)C(=O)Nc1ccc(OC(F)(F)F)cc1 (configuration not stated)	-6	-3
OC(CN1CCN(c2ccc(Cl)cc2)CC1)c1ccc2c(c1)CCN2 (configuration not stated)	-6	0
Cc1ccc(-n2cnc3cc(C(=O)NCCN4CCOCC4)ccc32)c(C)c1	29	3
CN(C)CCCN(C(=O)c1nc2ccccc2s1)c1nc2c(Cl)cccc2s1	11	25
CC(=O)N1CCN(C(c2ccccc2Cl)c2sc3nc(C)nn3c2O)CC1 (configuration not stated)	-13	-1
Cc1cc(C)c(CNC(=O)c2cn3c(n2)CN(CC(C)C)CC3)c(C)c1	0	71*
O=C(CN1C(=O)C(c2ccc(F)cc2)=NC12CCCC2)Nc1ccc(Cl)cc1	-7	11
COc1ccc(-c2nc3n(n2)C(c2ccc(OC)c(OC)c2)C2=C(CCCC2=O)N3)cc1 (configuration not stated)	-1	16
